The text below walks through data of PubChem BioAssay.

Assay [1] in a line: antimalarial activity against Dd2 strain (AID 2302;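 active = growth inhibition above 50% at the single 2 µM test dose, taken to imply half-maximal potency below 2 µM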;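 note: 0% = DMSO untreated growth and 100% = chloroquine plus artemisinin killed control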). Conditions: P. falciparum Dd2 in RBCs, LDH growth readout, 72 h; at 2 µM; stronger effect = higher value.
Assay [2] can be described thus: human hepatoma cell viability loss – ATP luminescence, cytotoxicity control for P. falciparum antimalarial project, primary screen (AID 2303;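 active = inhibition above 50%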;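 note: 0% = DMSO wells and 100% = digitonin-killed cells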). The conditions noted are these: HepG2 viability, 24-48 h, at 10 µM, stronger effect = higher value.
The target of assay [3] is L-lactate dehydrogenase (Plasmodium falciparum (isolate CDC / Honduras)) (UniProt Q27743). Put plainly: PfLDH activity inhibition – cell lysate, 3D7 strain, counter-screen for P. falciparum growth inhibition project (AID 2304).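 Note: 0% = vehicle and 100% = reference inhibitor.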 The conditions noted are these: P. falciparum 3D7 crude extract, LDH APAD/NBT absorbance; at 2 µM; stronger effect = higher value. (A counterscreen serves to expose hits that act by an unwanted route or on another target.)

Assay [4] can be described thus: inhibition of 3D7 malaria parasite growth – strain 3D7 (AID 2306).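 Note: 0% = DMSO wells and 100% = chloroquine plus artemisinin control wells.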 The conditions noted are these: P. falciparum 3D7 erythrocytic growth, LDH absorbance, 72 h; at 2 µM; stronger effect = higher value.
Assay [5] has as its target Calcium-dependent protein kinase 1 (Plasmodium falciparum (isolate 3D7)) (UniProt P62344). Put plainly: PfCDPK1 kinase inhibitors, biochemical, TCAMS library (AID 1159585; cut-off not given, nearly all actives have IC50 up to about 0.98 µM;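 note: inhibitors leave more ATP so luminescence rises with inhibition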). Conditions: recombinant PfCDPK1, Kinase-Glo ATP depletion luminescence.
Assay [6] deals with Plasmodium falciparum protein kinase 6 (PK6, PF3D7_1337100) (UniProt Q8IDW1). Put plainly: PfPK6 kinase inhibitors, biochemical, TCAMS library (AID 1159586). Conditions: recombinant PfPK6, Kinase-Glo ATP depletion luminescence. In general terms: Kinase-Glo reads ATP consumption through a luciferase reaction.
Assay [7] deals with Protein kinase 7 (PK7), Plasmodium falciparum 3D7 (PF3D7_0213400) (UniProt Q7YTF7). Put plainly: inhibition of Plasmodium PK7 catalytic activity – biochemical, TCAMS antimalarial set, Kinase-Glo luminescence (AID 1159587). Conditions: recombinant PfPK7, Kinase-Glo ATP depletion luminescence.
The target in assay [8] is Calcium-dependent protein kinase 4 (Plasmodium falciparum (isolate 3D7)) (UniProt Q8IBS5). The experiment in a line: PfCDPK4 kinase inhibitors, biochemical, TCAMS library (AID 1159588; cut-off not given, nearly all actives have IC50 up to about 0.91 µM). The conditions noted are these: recombinant PfCDPK4, Kinase-Glo ATP depletion luminescence.

SMILES strings stand for the structures. Unmarked numbers belong to inactive results. For some of these results: Entries with a potency or affinity are not part of this list. Calls of active or inactive are those of the source. Unless noted, the rule behind the calls is not given here.

Calcium-dependent protein kinase 4 (Plasmodium falciparum (isolate 3D7)), sequence (Q8IBS5 whole entry, looked up): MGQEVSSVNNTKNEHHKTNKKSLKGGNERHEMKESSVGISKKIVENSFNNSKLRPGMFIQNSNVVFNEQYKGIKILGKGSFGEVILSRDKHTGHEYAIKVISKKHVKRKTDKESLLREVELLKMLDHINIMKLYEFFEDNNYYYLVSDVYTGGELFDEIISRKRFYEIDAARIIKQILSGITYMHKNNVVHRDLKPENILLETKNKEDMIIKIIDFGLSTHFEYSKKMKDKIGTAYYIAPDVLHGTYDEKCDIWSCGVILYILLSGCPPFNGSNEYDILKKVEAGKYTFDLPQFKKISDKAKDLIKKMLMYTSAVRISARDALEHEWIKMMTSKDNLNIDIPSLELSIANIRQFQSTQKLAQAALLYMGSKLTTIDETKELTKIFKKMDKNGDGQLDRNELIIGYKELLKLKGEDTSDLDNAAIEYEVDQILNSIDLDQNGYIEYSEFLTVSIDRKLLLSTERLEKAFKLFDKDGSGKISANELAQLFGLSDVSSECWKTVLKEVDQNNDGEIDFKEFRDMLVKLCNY
Protein kinase 7 (PK7), Plasmodium falciparum 3D7 (PF3D7_0213400), sequence (Q7YTF7 1-343): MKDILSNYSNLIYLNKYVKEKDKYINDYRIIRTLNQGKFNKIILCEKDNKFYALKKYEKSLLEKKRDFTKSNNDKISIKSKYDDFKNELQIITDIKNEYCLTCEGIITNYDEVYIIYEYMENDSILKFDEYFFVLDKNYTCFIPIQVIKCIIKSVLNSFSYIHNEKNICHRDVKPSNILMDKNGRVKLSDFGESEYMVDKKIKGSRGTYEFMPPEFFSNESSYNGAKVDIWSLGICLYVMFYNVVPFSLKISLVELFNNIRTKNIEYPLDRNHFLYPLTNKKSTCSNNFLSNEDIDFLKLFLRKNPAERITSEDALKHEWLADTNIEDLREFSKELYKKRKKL
Calcium-dependent protein kinase 1 (Plasmodium falciparum (isolate 3D7)), sequence (P62344 whole entry, looked up): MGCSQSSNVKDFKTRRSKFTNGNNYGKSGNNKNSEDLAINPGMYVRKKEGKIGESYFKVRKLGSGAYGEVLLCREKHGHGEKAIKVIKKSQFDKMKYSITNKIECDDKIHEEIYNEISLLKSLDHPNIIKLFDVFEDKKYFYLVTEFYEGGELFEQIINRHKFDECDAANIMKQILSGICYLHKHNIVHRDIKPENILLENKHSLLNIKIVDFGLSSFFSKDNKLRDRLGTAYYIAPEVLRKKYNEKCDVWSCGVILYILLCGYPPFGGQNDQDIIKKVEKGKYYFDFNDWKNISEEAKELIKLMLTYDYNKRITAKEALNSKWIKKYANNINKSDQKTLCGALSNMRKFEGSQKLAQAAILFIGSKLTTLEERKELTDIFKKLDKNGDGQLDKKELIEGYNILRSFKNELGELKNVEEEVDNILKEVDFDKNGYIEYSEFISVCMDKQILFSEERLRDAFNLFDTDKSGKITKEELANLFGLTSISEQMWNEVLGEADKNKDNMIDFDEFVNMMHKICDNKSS
L-lactate dehydrogenase (Plasmodium falciparum (isolate CDC / Honduras)), sequence (Q27743 whole entry, looked up): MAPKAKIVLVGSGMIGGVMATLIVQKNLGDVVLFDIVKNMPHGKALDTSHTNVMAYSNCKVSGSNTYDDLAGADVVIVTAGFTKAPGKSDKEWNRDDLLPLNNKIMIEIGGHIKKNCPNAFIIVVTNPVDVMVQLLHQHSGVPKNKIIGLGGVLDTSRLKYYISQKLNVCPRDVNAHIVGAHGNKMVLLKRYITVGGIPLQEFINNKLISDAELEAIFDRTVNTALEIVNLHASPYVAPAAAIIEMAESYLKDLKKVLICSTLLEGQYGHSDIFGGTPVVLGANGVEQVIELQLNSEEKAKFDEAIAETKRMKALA
Plasmodium falciparum protein kinase 6 (PK6, PF3D7_1337100), sequence (Q8IDW1 1-305): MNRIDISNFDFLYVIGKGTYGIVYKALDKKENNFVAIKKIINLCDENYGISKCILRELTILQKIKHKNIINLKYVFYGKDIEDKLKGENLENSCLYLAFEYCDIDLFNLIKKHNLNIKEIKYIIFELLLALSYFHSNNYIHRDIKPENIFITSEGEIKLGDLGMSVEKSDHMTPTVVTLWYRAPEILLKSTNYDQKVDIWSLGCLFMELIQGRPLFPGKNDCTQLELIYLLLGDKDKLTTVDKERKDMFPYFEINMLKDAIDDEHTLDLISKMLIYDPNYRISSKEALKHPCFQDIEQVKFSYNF

Regarding `COCCCNc1sc(S(=O)(=O)c2ccccc2)nc1S(=O)(=O)c1ccc(Cl)cc1`, the growth inhibition in assay [1] is 87% (active); in assay [4], 95% (active). The inhibition in assay [2] is -7%; in assay [3] it was 4%. The result in assay [5], in assay [6], in assay [7] and in assay [8] was inactive.

As to `Fc1cc(Cl)ccc1Nc1ccnc2cc(-c3ccc(CN4CCOCC4)o3)ccc12`, the growth inhibition in assay [1] was 98% (active); in assay [4], 99% (active). For the same molecule, the inhibition in assay [2] is 33%; in assay [3], 0%. Besides, the result in assay [5], in assay [6], in assay [7] and in assay [8] was inactive.

On to `CN1C(C)(C)CC(NC(=O)c2ccc(-c3nc4cc(Cl)c(Cl)cc4[nH]3)cc2)CC1(C)C`, for which the growth inhibition in assay [1] was 97% (active); in assay [4], 98% (active). Also, the inhibition was 8% in assay [2] and 4% in assay [3]. For the same molecule, the result in assay [5], in assay [6], in assay [7] and in assay [8] was inactive.

Regarding `CC1(C)N=C(N)N=C(N)N1OCc1cccc(Cl)c1Cl`, the results for the growth inhibition in assay [1] and in assay [4] were 75% (active) and 92% (active), respectively. Besides, the inhibition in assay [2] is 68% (active); in assay [3], -1%. Besides, the result in assay [5], in assay [6], in assay [7] and in assay [8] was inactive.

For the molecule `CCOc1ccc2nc(C)cc(NN=Cc3cccc(F)c3)c2c1`, the growth inhibition was 23% in assay [1] and 100% (active) in assay [4]. In addition, the inhibition is -3% in assay [2] and 0% in assay [3]. The outcome in assay [5], in assay [6], in assay [7] and in assay [8] was inactive.

For the molecule `O=C(CSc1n[nH]c(-c2ccccc2Br)n1)c1c[nH]c2ccccc12`, the figures for the growth inhibition in assay [1] and in assay [4] were 95% (active) and 100% (active), respectively. Also, the inhibition in assay [2] was 7%; in assay [3] it was -6%. For the same molecule, the outcome in assay [5], in assay [6], in assay [7] and in assay [8] was inactive.

For the molecule `COc1ccc2nccc([C@@H](O)CN3CCC(NC(=O)/C=C/c4cccc(-c5ccccc5)c4)CC3)c2c1`, the results for the growth inhibition in assay [1] and in assay [4] were 83% (active) and 98% (active), respectively. Also, the inhibition is 12% in assay [2] and -5% in assay [3]. For the same molecule, the outcome in assay [5], in assay [6], in assay [7] and in assay [8] was inactive.

With `CCC(C)(C)NC(=O)C(c1cccc(OC)c1)N(C(=O)CNC(=O)c1cccs1)c1ccc2c(c1)OCCO2` (stereo not given), the growth inhibition is 76% (active) in assay [1] and 100% (active) in assay [4]. Also, the inhibition in assay [2] and in assay [3] was -7% each time. In addition, the outcome in assay [5], in assay [6], in assay [7] and in assay [8] was inactive.

In the case of `CN1CCC(NCc2ccc(S(=O)(=O)Nc3ccc(Oc4cccc(Cl)c4)cc3)cc2)CC1`, the growth inhibition in assay [1] was 5%; in assay [4] it was 99% (active). The inhibition in assay [2] is 47%; in assay [3], 0%. Besides, the result in assay [5], in assay [6], in assay [7] and in assay [8] was inactive.

Regarding `N#Cc1ccc(-c2ccc(C(=O)Nc3ccc4c(c3)CCN(C3CCC3)CC4)nc2)cn1`, the growth inhibition in assay [1] is 15%; in assay [4], 85% (active). Moreover, the inhibition in assay [2] was 24%; in assay [3], -1%. In addition, the outcome in assay [5], in assay [6], in assay [7] and in assay [8] was inactive.

Regarding `COc1cc2c(cc1C(F)(F)F)N(C(=O)Nc1cc(F)cc(-c3cncnc3)c1)CC2`, the growth inhibition in assay [1] is 52% (active); in assay [4], 97% (active). The inhibition in assay [2] was 15%; in assay [3], -5%. Further, the outcome in assay [5], in assay [6], in assay [7] and in assay [8] was inactive.

On to `COc1ccc(CN2CCC(NCc3cccc(-n4ccnc4)c3)CC2)cc1`, for which the growth inhibition in assay [1] was 93% (active); in assay [4], 100% (active). Also, the inhibition is 10% in assay [2] and -5% in assay [3]. Besides, the outcome in assay [5], in assay [6], in assay [7] and in assay [8] was inactive.

`COc1c(C2CCN(CCCCNC(=O)c3ccc(-c4ccc(C#N)cc4)cc3)CC2)ccc2c1C(C)(C)CCC2(C)C`: the growth inhibition in assay [1] is 86% (active); in assay [4] it was 102% (active). For the same molecule, the inhibition in assay [2] was 98% (active); in assay [3] it was -1%. Also, the result in assay [5], in assay [6], in assay [7] and in assay [8] was inactive.

Turning to `CC(C)(C)c1ccc(NC(=O)c2ccc(CN3CCCN(Cc4cccc(Cl)c4)CC3)cc2)cc1`, the growth inhibition in assay [1] was 7%; in assay [4], 96% (active). Moreover, the inhibition in assay [2] was 43%; in assay [3] it was -3%. The result in assay [5], in assay [6], in assay [7] and in assay [8] was inactive.

Take `C[C@@H](NCCc1cccc(Cl)c1)[C@@H](O)c1ccc(OCCCCCCOc2ccc([C@H](O)[C@@H](C)NCCc3cccc(Cl)c3)cc2)cc1`: the growth inhibition in assay [1] and in assay [4] was 100% (active) in each case. In addition, the inhibition in assay [2] was 96% (active); in assay [3], -1%. Besides, the outcome in assay [5], in assay [6], in assay [7] and in assay [8] was inactive.

For `CCCN1CCN(c2cc(NCC)c3c4c(onc24)-c2ccccc2C3=O)CC1`, the results for the growth inhibition in assay [1] and in assay [4] were 11% and 96% (active), respectively. For the same molecule, the inhibition in assay [2] was 4%; in assay [3] it was 6%. Moreover, the outcome in assay [5], in assay [6], in assay [7] and in assay [8] was inactive.

Regarding `O=C(c1cccc(-c2cccc(-c3nc4ccc(F)cc4[nH]3)c2)c1)N1CCCCC1CN1CCC(O)C1` (stereo not given), the growth inhibition in assay [1] is 100% (active); in assay [4], 90% (active). The inhibition is 36% in assay [2] and -5% in assay [3]. Besides, the outcome in assay [5], in assay [6], in assay [7] and in assay [8] was inactive.

Turning to `COc1ccc(NC(=O)Nc2cccc(-c3cccc(-c4nc5c(C)cccc5[nH]4)c3)c2)cc1`, the results for the growth inhibition in assay [1] and in assay [4] were 43% and 101% (active), respectively. In addition, the inhibition is -1% in assay [2] and 2% in assay [3]. In addition, the outcome in assay [5], in assay [6], in assay [7] and in assay [8] was inactive.

For the molecule `CCOC(=O)COc1cccc(CNc2ccc3nc(N)nc(N)c3c2)c1`, the growth inhibition in assay [1] was 99% (active); in assay [4] it was 100% (active). The inhibition in assay [2] is 18%; in assay [3] it was 4%. Moreover, the result in assay [5], in assay [6], in assay [7] and in assay [8] was inactive.

As to `FC(F)(F)c1ccc(/C=C/c2cncnc2Nc2ccc3nc(Cc4ccccc4)[nH]c3c2)cc1`, the results for the growth inhibition in assay [1] and in assay [4] were 101% (active) and 100% (active), respectively. The inhibition was 21% in assay [2] and 1% in assay [3]. Moreover, the result in assay [5], in assay [6], in assay [7] and in assay [8] was inactive.

For orientation: inhibition means the drop in the measured response relative to a control, in per cent.
